In PubChem BioAssay AID2221 (Broad Institute, 2009):
Out of some 290,000 compounds screened, about 2,200 (0.76%) were called active. The full list was thinned out, with actives kept by preference. Unmarked numbers belong to inactive results. No stated cut-off is given here; in the data, active means inhibition above about 30%; inconclusive means no clear call, values can overlap the other calls; inactive means below that.

These compounds were tested against Protein RecA (Mycobacterium tuberculosis (strain ATCC 25618 / H37Rv)) (UniProt P9WHJ3) (assay: Mtb RecA intein splicing inhibitors, primary screen, biochemical, fluorescence, HTS (AID 2221;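 further: 0% = vehicle wells and 100% = reference inhibitor control wells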)). Details: cell-free RecA intein splicing, stronger effect = higher value, concentration not given here.
Sequence of Protein RecA (Mycobacterium tuberculosis (strain ATCC 25618 / H37Rv)) (P9WHJ3 whole entry, looked up): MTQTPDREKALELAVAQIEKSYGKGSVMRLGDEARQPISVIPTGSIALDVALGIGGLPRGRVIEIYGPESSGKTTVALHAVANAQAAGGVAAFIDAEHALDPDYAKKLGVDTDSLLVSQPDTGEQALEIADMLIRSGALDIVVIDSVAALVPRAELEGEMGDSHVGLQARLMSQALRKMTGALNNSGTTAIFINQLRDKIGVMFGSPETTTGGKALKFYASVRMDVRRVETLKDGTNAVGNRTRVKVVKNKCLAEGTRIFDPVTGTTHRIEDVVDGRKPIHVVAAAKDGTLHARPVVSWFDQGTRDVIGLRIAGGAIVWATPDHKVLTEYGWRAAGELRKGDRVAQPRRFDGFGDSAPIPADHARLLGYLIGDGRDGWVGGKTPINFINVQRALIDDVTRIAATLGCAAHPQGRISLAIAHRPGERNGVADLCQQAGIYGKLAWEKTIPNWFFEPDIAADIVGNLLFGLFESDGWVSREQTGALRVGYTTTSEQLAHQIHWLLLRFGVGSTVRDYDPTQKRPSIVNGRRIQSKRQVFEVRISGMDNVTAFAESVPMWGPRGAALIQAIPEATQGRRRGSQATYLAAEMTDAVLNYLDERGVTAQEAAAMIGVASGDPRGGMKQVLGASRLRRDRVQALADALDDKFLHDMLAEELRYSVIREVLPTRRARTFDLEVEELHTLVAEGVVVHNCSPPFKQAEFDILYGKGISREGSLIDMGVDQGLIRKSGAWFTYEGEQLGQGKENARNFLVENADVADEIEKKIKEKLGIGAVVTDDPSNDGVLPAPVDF
`C=CCN(C(=O)Nc1ccc2oc(C)nc2c1)c1ccccc1` gave an inhibition of 1.61%. `CCc1ccc(C2C(C#N)=C(N)Oc3n[nH]c(CC(=O)OC)c32)cc1` (stereo unspecified) was tested, and the inhibition was 63.8% (active). With `Cc1c(-c2nn(C)c(=O)c3ccccc23)oc2ccc(F)cc2c1=O` the inhibition was 88.2% (active). With `Cc1cccc(OCC(=O)NCCNC(=O)c2cccnc2)c1` the inhibition was 4.34%. `N#CCc1c(C#N)c(N)nc(N2CCCC2)c1C#N` showed an inhibition of 0.638%. In the case of `Cc1cc(C)c(NC(=O)CN2C(=O)NC(Cc3ccccc3)C2=O)c(C)c1` (stereo unspecified), the inhibition is reported as 0.835%. With `Cc1ccc(F)cc1NC(=O)Cc1nn(C)c(=O)c2ccccc12` the inhibition was -33.8%. In the case of `O=C(Cc1ccccc1F)NC1CCSc2ccccc21` (stereo unspecified), the inhibition is reported as -0.276%. `CCNC(=O)CSc1nc(-c2ccccc2)cs1` was tested, and the inhibition was 0.44%. `CCOC(=O)/C(=N\Nc1ccccc1[N+](=O)[O-])c1csc(Nc2ccccc2)n1` showed an inhibition of -3.85%. `Cc1ccc(NC(=O)CSc2nnc(CNC(=O)c3ccccc3F)o2)cc1` was tested, and the inhibition was -1.52%. `Cc1[nH]n(C)c(=O)c1C(=O)c1c(-c2c(Cl)cccc2Cl)noc1C` was tested, and the inhibition was 77.1% (active). With `CC(C)[C@H](NC(=O)OCc1ccccc1)C(=O)OCc1ccccc1` the inhibition was 7.54%. With `Cc1nn(-c2ccccc2)c2c1C(c1ccc(F)cc1)C(C#N)=C(N)O2` (stereo unspecified) the inhibition was 43.3% (active). `Cc1cc(C)n2nc(C(=O)NC(C)(C)C)nc2n1` was tested, and the inhibition was -3.67%. For `Cc1cc(C)nc(Nc2cc([N+](=O)[O-])ccc2C)n1`, the inhibition was -2.26%. In the case of `O=C(c1cccc(N2CCCC2=O)c1)N1CCOCC1`, the inhibition is reported as 2.18%. Work on `CC(C)Oc1ccc(CCC(=O)NNC(=S)NCc2ccccc2)cc1` yielded an inhibition of 0.193%. Work on `CCCc1[nH]nc2c1C(C1CC=CCC1)C(C#N)=C(N)O2` (stereo unspecified) yielded an inhibition of 4.97%. `COc1ccc2cc1Oc1ccc(cc1)C[C@H]1c3cc(c(OC)cc3CCN1C)Oc1c(O)c(OC)cc3c1[C@H](C2)N(C)CC3` was tested, and the inhibition was -4.49%. `O=C1Nc2cc(C(=O)N3CCC(N4CCCCC4)CC3)ccc2S/C1=C\c1ccccc1` was tested, and the inhibition was 1.2%. With `CCCc1[nH]nc2c1C(c1ccc(OC(=O)c3ccco3)cc1)C(C#N)=C(N)O2` (stereo unspecified) the inhibition was 81.6% (active). In the case of `CC1=NNC(=O)C1CCC(=O)N/N=C\c1cccc(Cl)c1` (stereo unspecified), the inhibition is reported as -2.34%. For `O=S(=O)(c1ccc(-c2ccno2)s1)N1CCCCC1`, the inhibition was 0.0995%. For `CCCOc1ccc(Cl)cc1Nc1nc(NCCO)nc(N2CCCC2)n1`, the inhibition was -0.826%. In the case of `Cc1ccccc1Cn1c(=O)[nH]c2ccccc21`, the inhibition is reported as 3.55%. `Cc1cc(Cl)nc(NC(=O)Nc2cccc(Cl)c2)n1` showed an inhibition of -0.873%. `O=C(c1nnc(-c2ccc(Cl)cc2)o1)C1CCCC1` was tested, and the inhibition was -10.3%. For `COc1cc(OC)c(S(=O)(=O)Nc2ccccc2C(=O)O)cc1S(=O)(=O)Nc1ccccc1C(=O)O`, the inhibition was -1.6%. `N#Cc1c(-c2ccccc2)cc(-c2ccccc2)nc1SCC(=O)O` was tested, and the inhibition was 0.292%. Compound `Cc1nn(-c2ccccc2)c(C)c1NC(=O)COC(=O)c1cc(Cl)ccc1O` has an inhibition of 0.496%. `CCOC(=O)C1=C(C)OC(N)=C(C#N)C1c1cncc(-c2ccc(F)cc2)c1` (stereo unspecified) gave an inhibition of 2.26%. `Cc1ccc(CC2CC(=O)N(c3nc(C)cc(C)n3)C2=O)cc1` (stereo unspecified) showed an inhibition of -1.07%. For `O=C(c1cccnc1)N1CCN(S(=O)(=O)c2cccs2)CC1`, the inhibition was -1.81%. With `Cc1ccc(N(Cc2cc3ccccc3[nH]c2=O)C(=O)c2cccs2)cc1` the inhibition was 0.4%. For `Cc1onc(-c2c(Cl)cccc2Cl)c1C(=O)NNC(=O)c1c(-c2c(Cl)cccc2Cl)noc1C`, the inhibition was 0.133%. Work on `CCN(CC)CC(=O)Nc1sc2c(c1C(=O)c1ccccc1C)CCC2` yielded an inhibition of 11.9%. With `O=C(Oc1ccc(Br)cc1C(=S)N1CCOCC1)c1cccc([N+](=O)[O-])c1` the inhibition was 32.3% (active). `O=C(C1CCCN(S(=O)(=O)c2ccc([N+](=O)[O-])cc2)C1)N1CCCCC1` (stereo unspecified) gave an inhibition of -2.27%. `O=S(=O)(Nc1n[nH]c(C(F)(F)F)n1)c1ccccc1` showed an inhibition of -1.49%. `CN1c2ccc(C=O)c3c(C=O)ccc(c23)N(C)C1(C)C` was tested, and the inhibition was 63.9% (active). For `COc1ccc(NC(=O)/C(Cl)=C(/Cl)S(=O)Cc2ccc(C)cc2)cn1` (stereo unspecified), the inhibition was 89% (active). `O=C(Nc1ccccc1Cl)/C(Cl)=C(\Cl)S(=O)c1ccccc1` (stereo unspecified) was tested, and the inhibition was 97% (active). `O=C(CN1C(=O)CC(c2ccccc2)=Nc2ccccc21)NC1CCCCC1` was tested, and the inhibition was -1.07%. `COc1ccc(-c2nnc(SCc3cccnc3)o2)cc1` gave an inhibition of -3.4%. Work on `CCOc1ccccc1Nc1ccc2nonc2c1[N+](=O)[O-]` yielded an inhibition of 2.95%. Work on `O=C(NC1CCc2ccccc21)C12CN(Cc3ccccc3)CC1C(c1cccc([N+](=O)[O-])c1)=NO2` (stereo unspecified) yielded an inhibition of 8.13%. `CCOC(=O)c1sc(NC(=O)CCN2CCOCC2)c(C(=O)OCC)c1C` was tested, and the inhibition was 2.17%. For `CC(CNc1ccc([N+](=O)[O-])c2cccnc12)Nc1c([N+](=O)[O-])cc(C(F)(F)F)cc1[N+](=O)[O-]` (stereo unspecified), the inhibition was 1.36%. `CC(NC(=O)c1ccco1)c1ccc2c(c1)OCO2` (stereo unspecified) showed an inhibition of -3.46%. `O=C(Cc1cc(=O)[nH][nH]1)N/N=C/c1ccccc1[N+](=O)[O-]` was tested, and the inhibition was 86.9% (active). Work on `CCCOc1ccc(/C=N/NC(=O)C2CC2)c(OCCC)c1` yielded an inhibition of -1.61%. In the case of `COc1ccc(-c2cc(C(F)(F)F)nc(NCc3cccnc3)n2)cc1`, the inhibition is reported as -1.1%. Work on `O=C(COc1coc(CN2CCN(c3ccccc3F)CC2)cc1=O)N1CCc2ccccc21` yielded an inhibition of -2.58%. Work on `CCOC(=O)CSc1nnc(CNC(=O)c2cccs2)n1-c1cc(OC)ccc1OC` yielded an inhibition of -0.643%. `O=C1COc2ccc(S(=O)(=O)Nc3ccc(OC(F)(F)F)cc3)cc2N1` gave an inhibition of -0.276%. Work on `CSCC[C@H](NC(=O)N1CCn2c1nc1ccccc12)C(=O)NC1CCCCC1` yielded an inhibition of 0.784%. With `O=c1[nH]c2ccccc2n2c(-c3ccccc3)nnc12` the inhibition was 33.2% (active). In the case of `Cc1ccc(C)c(NC(CC(=O)c2ccccc2)C(=O)OCC(=O)c2cccs2)c1` (stereo unspecified), the inhibition is reported as -3.12%. `NC(=O)c1cc(S(=O)(=O)NCCCc2ccco2)cs1` gave an inhibition of -6.35%. Work on `O=C(Nc1ncccc1O)c1ccc(S(=O)(=O)N2CCCCCC2)cc1` yielded an inhibition of -0.935%. `CCOc1ccc(C(CC(=O)O)NC(=O)Cc2ccccc2)cc1OC` (stereo unspecified) was tested, and the inhibition was -1.09%. `Oc1ccc(/C=N/Nc2nc(-c3ccccc3F)nc3ccccc23)c(O)c1` showed an inhibition of 10.7%. In the case of `O=C1CC(c2ccccc2)=NN1c1ccc([N+](=O)[O-])cc1`, the inhibition is reported as 54.9% (active). For `Cc1cc(C=O)c(C)n1-c1ccc(NC2CCCCC2)c([N+](=O)[O-])c1`, the inhibition was 15.3%. With `Cc1cc(C(=O)CCl)c(C)n1CC1COc2ccccc2O1` (stereo unspecified) the inhibition was 40.6% (active). For `N#Cc1ccc(C2N=C(c3ccccc3)NO2)cc1` (stereo unspecified), the inhibition was -0.394%. For `C=CCOC(=O)C1=C(C)OC(N)=C(C#N)C1c1ccc(F)cc1` (stereo unspecified), the inhibition was 5.83%. With `CCCCC(O)(CCCC)C(=O)NN(C(=O)CCl)c1ccccc1` the inhibition was 42.8% (active). `COC(=O)CC1=NN(c2ccccc2)C(=O)C1` was tested, and the inhibition was 76.6% (active). For `COc1ccc(NC2=CC(=S)NC(C)(C)C2)cc1`, the inhibition was 1.09%. `Cc1cc(C)c(C)c(S(=O)(=O)N[C@@H](C)C(=O)OC(C)C(=O)NC(N)=O)c1C` (stereo partly specified) was tested, and the inhibition was -2.04%. `Cc1noc(C)c1C(=O)N1CCOCC1` was tested, and the inhibition was 1.19%. In the case of `CC1=NN(c2cccc(Cl)c2)C(=O)C12CC(C)=C(C)CS2` (stereo unspecified), the inhibition is reported as 31.7% (active). With `CCOC(=O)c1c(C)nc(-c2ccccc2)nc1NC(=O)C(C)C` the inhibition was -0.631%. `Cc1cc(C(=O)N/N=C/c2ccccc2[N+](=O)[O-])c(C)o1` showed an inhibition of -1.48%. For `O=C(CCCN1C(=O)/C(=C/c2ccccc2)SC1=S)Nc1ccc(O)cc1`, the inhibition was 45.1% (active). With `COc1ccc2c(c1O)-c1cccc3c1[C@@H](C2)N(C)CC3` the inhibition was -6.28%. In the case of `CC(C)OC(=O)CN1C(=O)C(=O)c2ccccc21`, the inhibition is reported as 40% (active). `O=C(CCCN1C(=O)/C(=C\c2ccccc2)SC1=S)Nc1ccccc1O` showed an inhibition of -1.47%. For `CCOC(=O)C1=C(c2ccccc2)NC(=S)NC1c1ccc(Cl)cc1` (stereo unspecified), the inhibition was 8.84%. With `CCN(CC)c1ccc2oc(=O)c(C)nc2c1` the inhibition was 30.2% (active). Work on `Cc1nn(Cc2ccccc2)c(C)c1NS(=O)(=O)c1ccccc1` yielded an inhibition of 1.17%. Compound `CC(C)(C)n1nc(Cc2cccc3ccccc23)c(C#N)c1N` has an inhibition of 4.34%. With `CC(C)(C)C(=O)N1CCC[C@@]1(CO)C(=O)O` the inhibition was -0.553%. Compound `Cc1ccc(NC(=O)OCc2cncs2)cc1` has an inhibition of -1.45%. Work on `Cc1onc(-c2c(Cl)cccc2Cl)c1C(=O)c1c[nH]c(C(=O)NC2CC2)c1` yielded an inhibition of 5.76%. With `Cc1ccc(-c2nc(SCC(=O)Nc3ccccc3OC(F)F)c3c(C)c(C(=O)O)sc3n2)cc1` the inhibition was 2.99%. Compound `O=C(CCC(=O)N/N=C/c1ccc(Br)o1)N/N=C/c1ccc(Br)o1` has an inhibition of -0.217%. `O=C(CN1CCN(C(=S)NC2CCCC2)CC1)Nc1ccc(Oc2ccccc2)cc1` gave an inhibition of 5.42%. With `CCN1C(=O)[C@@H]2[C@@H](c3ccc(-c4ccccc4)cc3)N3CCCC[C@@]3(C(=O)OC)[C@@H]2C1=O` the inhibition was 2.14%. `COc1ccc(N2CCN(C(C)=C3C(=O)c4ccccc4C3=O)CC2)cc1` gave an inhibition of -1.11%. In the case of `O=C1/C(=C/c2ccc3c(c2)OCO3)CCC/C1=C\c1ccc2c(c1)OCO2`, the inhibition is reported as 30.4% (active). Compound `Cc1ccc(NC(=O)N2CCSc3ccccc32)cc1` has an inhibition of -0.155%. Compound `COc1ccc(N(C(=O)c2snc(C(N)=O)c2N)C(C(=O)NC2CCCC2)c2ccc(C)o2)c(OC)c1` (stereo unspecified) has an inhibition of 5.96%. Compound `COc1ccc(C2/C(=C(/O)c3ccccc3)C(=O)C(=O)N2C)c(OC)c1` (stereo unspecified) has an inhibition of 1.48%.
